Experimental data: PubChem BioAssay
Active and inactive are the calls of the source.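 How the source made its calls, unless noted: active means visual image review flags a hit and inhibition of aggregation exceeds 20%; inconclusive means visual hit but inhibition at or below 20%; inactive means no hit on visual image review.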

Legend:
[1] = inhibitors of TNFa-induced NFkB p65 translocation, primary screen, imaging, HUVEC, MLSMR starter and 10KST1 sets (AID 438;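 active means inhibition above 20% together with a positive visual image hit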;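 further: compound added about 3h40 before a 20 min TNFalpha stimulation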;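 on inhibition: signal is the nuclear over cytoplasmic p65 intensity ratio per well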); conditions: HUVEC TNFa-induced p65 nuclear translocation; cell count: measured here: nuclei count (cytotoxicity indicator), at 2.08 µM; inhibition: at 2 µM, stronger effect = higher value, 0% TNFa-plus-vehicle, 100% no-TNFa wells
[2] = reduction of polyQ htt aggregates in cells – imaging, exon1htt(103Q)mCFP cells, high-content imaging, primary screen (AID 483); conditions: exon1htt(103Q)mCFP cell line, aggregate imaging, at 2 µM; inhibition of aggregation: stronger effect = higher value; nuclei count: measured here: cell count, toxicity;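 further: compound exposure lasted 3 days before fixation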;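 on nuclei count: percent of the per-plate median nuclei count of sample wells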
[3] = endothelial E-selectin expression blockers – imaging, HUVEC, immunofluorescence, MLSMR starter and 10KST1 sets, primary screen (AID 487;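 active means visually confirmed hit in the image check and inhibition above 20%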;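 on inhibition: signal is fraction of cell area covered by stained E-selectin grains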;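 on nuclei count: 100% = median nuclei count of all wells on the same plate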); conditions: HUVEC TNFalpha-induced E-selectin immunofluorescence imaging, at 2 µM; inhibition: stronger effect = higher value; nuclei count: measured here: cell number, toxicity
[4] = biological target: Voltage-gated potassium channel subunit beta-2 (Rattus norvegicus) (UniProt P62483); assay: inhibitors of rat Kvbeta2 reductase activity – biochemical, NADPH fluorescence, primary screen (AID 622;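 active means fluorescence slope higher than the sample average by over 3 SD, cut at about -0.22 in these data, passing the limit was not always enough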;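 further: slope of raw intensity against log time taken from 70 to 1610 s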); conditions: recombinant KvBeta, 4-cyanobenzaldehyde reduction, at 10 µM, stronger effect = higher value
Chain of Voltage-gated potassium channel subunit beta-2 (Rattus norvegicus) (P62483 whole entry, looked up): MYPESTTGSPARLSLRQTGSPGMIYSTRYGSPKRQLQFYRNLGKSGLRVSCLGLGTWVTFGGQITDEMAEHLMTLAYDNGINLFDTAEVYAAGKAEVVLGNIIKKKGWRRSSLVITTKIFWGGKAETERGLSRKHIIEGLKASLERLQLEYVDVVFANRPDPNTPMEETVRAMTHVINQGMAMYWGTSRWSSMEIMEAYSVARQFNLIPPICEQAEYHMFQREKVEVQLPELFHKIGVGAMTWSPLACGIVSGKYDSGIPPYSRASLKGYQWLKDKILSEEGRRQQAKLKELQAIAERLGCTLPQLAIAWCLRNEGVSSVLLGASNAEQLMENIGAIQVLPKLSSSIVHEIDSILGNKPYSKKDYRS

[5] = biological target: Voltage-gated potassium channel subunit beta-2 (Rattus norvegicus) (UniProt P62483); assay: enhancers of rat Kvbeta2 NADPH turnover – biochemical, NADPH fluorescence, primary screen (AID 623;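 active means NADPH fluorescence slope more negative than the mean of all samples by about 3 SD, 99.7% confidence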;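 further: fluorescence intensity change per second fitted from 20 to 320 s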); conditions: Recombinant KvBeta, NADPH fluorescence decrease slope, 10 min; at 10 µM; stronger effect = lower value
[6] = biological target: Alpha-2C adrenergic receptor (Homo sapiens) (UniProt P18825); assay: compounds altering alpha2C-coupled GIRK flux – cell-based, HEK293 alpha2C/GIRK1/2, thallium flux, primary screen (AID 624;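 active means fluorescence slope after compound addition differing from the mean of all screened samples at 99.7% confidence, in either direction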;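 further: slope of fluorescence ratio to pre-addition baseline per second over 15 to 24 s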); conditions: thallium flux BTC fluorescence, at 10 µM, actives lie on both sides
Chain of Alpha-2C adrenergic receptor (Homo sapiens) (P18825 whole entry, looked up): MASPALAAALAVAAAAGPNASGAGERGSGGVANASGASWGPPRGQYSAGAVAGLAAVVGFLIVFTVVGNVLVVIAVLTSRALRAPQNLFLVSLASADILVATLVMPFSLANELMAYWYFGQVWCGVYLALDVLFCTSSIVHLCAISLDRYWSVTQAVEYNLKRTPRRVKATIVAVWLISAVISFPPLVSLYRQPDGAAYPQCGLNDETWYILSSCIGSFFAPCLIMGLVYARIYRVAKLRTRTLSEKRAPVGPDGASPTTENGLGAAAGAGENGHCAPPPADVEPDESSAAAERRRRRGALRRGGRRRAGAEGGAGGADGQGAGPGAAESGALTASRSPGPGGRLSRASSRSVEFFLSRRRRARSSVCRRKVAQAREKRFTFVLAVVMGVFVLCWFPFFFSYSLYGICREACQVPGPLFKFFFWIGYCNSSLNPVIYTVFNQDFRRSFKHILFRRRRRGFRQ

[7] = blockers of RIG-like receptor reporter activation – cell-based, Sendai virus stimulus, luciferase, 10K MLSCN set, TLR/RLR signaling modifier project, primary screen (AID 602276;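 active means inhibition at or above 50% at 10 µM; inactive means inhibition below 50%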;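 further: firefly luciferase from ISG56 promoter only with Renilla not read in this screen; 0% = Sendai virus plus DMSO and 100% = medium plus DMSO without virus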); conditions: HEK293 RL24 IRF3 luciferase reporter, at 10 µM, stronger effect = higher value
[8] = TLR3 IRF3 reporter activation blockers – cell-based, poly I:C stimulus, luciferase, 10K MLSCN set, primary screen (AID 602277;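 active means inhibition of the reporter signal at or above 50%; inactive means inhibition below 50%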); conditions: HEK293-TLR3 RL24 IRF3 luciferase reporter, at 10 µM, stronger effect = higher value

SMILES	cell count [1]	inhibition [1]	inhibition of aggregation [2]	nuclei count [2]	inhibition [3]	nuclei count [3]	fluorescence slope [4]	NADPH fluorescence slope [5]	slope [6]	inhibition [7]	inhibition [8]
O=C(CSc1nccn1-c1cccc(Cl)c1)NC1CCCC1	256	-9.5% (inactive)	-1.4% (inactive)	95.8%	39.3% (inactive)	95.5%	-0.618 (inactive)	3e-05 (inactive)	0.00565 (inactive)	14.4% (inactive)	29.2% (inactive)
COc1cc(Br)cc(CN2CCN(C/C=C/c3ccccc3)CC2)c1O	273	5.8% (inactive)	-5% (inactive)	98.5%	3% (inactive)	108%	-0.606 (inactive)	-8.8e-06 (inactive)	0.00359 (inactive)	-0.336% (inactive)	-8.7% (inactive)
COC(=O)c1ccc(NC(=O)CN2CCCC2)cc1	612	-11.4% (inactive)	13.1% (inactive)	107%	51.6% (inactive)	141%	-0.514 (inactive)	-6.2e-05 (inactive)	0.00467 (inactive)	9.14% (inactive)	7.68% (inactive)
Cc1cc(C)n(-c2nc3nonc3nc2-n2nc(C)cc2C)n1	797	-15.2% (inactive)	-2.2% (inactive)	110%	-20.5% (inactive)	106%	-0.416 (inactive)	-2e-05 (inactive)	0.00318 (inactive)	11.8% (inactive)	27.1% (inactive)
O=C(CSc1nc(N2CCCCC2)nc(N2CCCCC2)n1)Nc1nccs1	280	-7% (inactive)	5.5% (inactive)	96.9%	-32.8% (inactive)	72.8%	-0.531 (inactive)	7.9e-06 (inactive)	0.00662 (inactive)	1.6% (inactive)	52.4% (active)
CCOC(=O)C(NC(C)=O)(Nc1ccc(S(=O)(=O)Nc2nccs2)cc1)C(F)(F)F (centres undefined)	523	-1% (inactive)	27% (inactive)	93.8%	4.2% (inactive)	95.9%	-0.645 (inactive)	1.5e-06 (inactive)	0.00657 (inactive)	14.8% (inactive)	30.2% (inactive)
CCCCCc1c(C)nc(N2CCc3ccccc32)[nH]c1=O	398	-2.2% (inactive)	-1.3% (inactive)	112%	-5.8% (inactive)	89.4%	-0.609 (inactive)	1.7e-05 (inactive)	0.00814 (inactive)	13.9% (inactive)	-33.8% (inactive)
CCOC(=O)N1CCN(C(=O)COc2ccc(S(=O)(=O)NC(C)C)cc2)CC1	623	6.2% (inactive)	-5.3% (inactive)	110%	11.5% (inactive)	115%	-0.548 (inactive)	-3.6e-05 (inactive)	0.00507 (inactive)	10.8% (inactive)	24.1% (inactive)
CC(C)c1nnc(NC(=O)c2ccc(N3C(=O)CCC3=O)cc2)s1	627	-8% (inactive)	13.9% (inactive)	110%	-36.4% (inactive)	119%	-0.407 (inactive)	9.4e-07 (inactive)	0.00608 (inactive)	4.17% (inactive)	-7.88% (inactive)
c1ccc(-c2nnc(-c3ccco3)n2-c2ccccc2)cc1	383	4.1% (inactive)	8.4% (inactive)	102%	-75.9% (inactive)	126%	-0.47 (inactive)	-2.4e-05 (inactive)	0.00639 (inactive)	15.2% (inactive)	20.5% (inactive)
CCCN(CCC)CCNC(=O)c1cc2c(=O)n(C)c3ccccc3c2n1C	627	0% (inactive)	-18.3% (inactive)	109%	-57.7% (inactive)	112%	-0.456 (inactive)	-7.5e-05 (inactive)	0.00528 (inactive)	27.9% (inactive)	68.2% (active)
CCOc1ccc(N2C(N)=NC(N)=NC2(C)C)cc1	401	2.5% (inactive)	5.2% (inactive)	103%	-19.5% (inactive)	105%	-0.644 (inactive)	5.9e-05 (inactive)	0.00717 (inactive)	11.2% (inactive)	26.1% (inactive)
CC1=C(C(=O)Nc2ccccc2)C(c2ccccn2)n2nc(CCCO)nc2N1 (centres undefined)	662	6.2% (inactive)	13.8% (inactive)	93.5%	-8.5% (inactive)	116%	-0.532 (inactive)	-2.2e-05 (inactive)	0.00679 (inactive)	9.62% (inactive)	29.7% (inactive)
COc1cccc(-c2cc(C(=O)N3CCc4ccccc4C3)no2)c1	550	-17% (inactive)	1% (inactive)	111%	18.5% (inactive)	99.8%	-0.445 (inactive)	7.7e-06 (inactive)	0.0069 (inactive)	-3.65% (inactive)	13.4% (inactive)
COc1ccc(Oc2nc(Oc3ccc(OC)cc3)nc(Oc3ccc(OC)cc3)n2)cc1	320	-5.1% (inactive)	-10.7% (inactive)	109%	-4.6% (inactive)	106%	-0.536 (inactive)	-1.9e-06 (inactive)	0.00755 (inactive)	3.19% (inactive)	11.5% (inactive)
CC(C)OC(=O)CCCCCN1C(=O)CSC1=S	448	-9.2% (inactive)	-5.3% (inactive)	80.5%	-93.7% (inactive)	114%	-0.539 (inactive)	-1.3e-05 (inactive)	0.00459 (inactive)	1.67% (inactive)	-4.31% (inactive)
O=C(CSc1ncccn1)NCc1ccccc1	362	2.5% (inactive)	12.3% (inactive)	103%	36.4% (inactive)	120%	-0.531 (inactive)	3.2e-05 (inactive)	0.00529 (inactive)	-29.7% (inactive)	-47.8% (inactive)
Cc1nnc(NC(=O)CSc2cn(CCNC(=O)c3ccccc3)c3ccccc23)s1	651	-9.6% (inactive)	28.2% (inactive)	70.8%	-12.7% (inactive)	106%	-0.452 (inactive)	5.8e-06 (inactive)	0.00437 (inactive)	-1.29% (inactive)	-44.3% (inactive)
CCn1c2ccccc2c2cc(Nc3cc(C)nc4ncnn34)ccc21	513	8.5% (inactive)	7.5% (inactive)	3%	-104% (inactive)	65.1%	-0.527 (inactive)	7.4e-07 (inactive)	0.00558 (inactive)	68.5% (active)	87.2% (active)
